PMK inhibit: S. pneumoniae PMK inhibitors, primary screen, biochemical, mevalonate pathway, pilot trial included; purified PMK, PK/LDH-coupled NADH absorbance 340 nm; 65,000 compounds, 0.49% hits; inhibition, % at 10 µM; phosphomevalonate kinase (Streptococcus pneumoniae D39);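 active = top-ranked compounds by inhibition in the single 10 µM screen, taking a fixed number of the strongest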;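 also: 0% = full reaction with DMSO carrier and 100% = background rate without enzyme reaction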
Spn DPM-DC inh: S. pneumoniae DPM-DC inhibitors, primary screen, biochemical, PK/LDH-coupled NADH fluorescence; calls only at 10 µM; 65,000 compounds, 0.49% hits; AID 556, 2006; diphosphomevalonate decarboxylase (Streptococcus pneumoniae D39); purified DPM-DC;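 active = the 320 compounds with the highest percent inhibition in the single-dose primary screen, excluding strongly autofluorescent ones, cut at about 32% in these data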;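 also: kinetic rate of NADH fluorescence loss reporting ADP formed by the decarboxylase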
Fluor 339 460: intrinsic fluorescence of library compounds, ex339/em460 – biochemical, MLSMR library, data from DPM-DC assay, artefact control, profiling panel; compound autofluorescence, ex339/em460 nm, NADH buffer; active compounds read high; 1 = no-compound wells, NADH background; fluorescence fold increase at 10 µM; 65,000 compounds, 5.5% hits; AID 709, 2007;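 active = at 10 µM, mean starting fluorescence two-fold or more over control wells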;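 also: signal is the first read of a kinetic run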
Abs 340nm: compound light absorbance at 340 nm, profiling panel, artefact control, biochemical, MLSMR library, data from PS, PMK, MK assays | 65,000 tested, under 10 active | compound absorbance at 340 nm, fold over control | fold change at 10 µM;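 active = at 10 µM dose, initial 340 nm absorbance at least 2 fold that of control wells; inactive = change under 2 fold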;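 also: initial absorbance extrapolated from kinetic A340 decline of NADH oxidation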
NADH coupling: inhibitors of PK/LDH coupling enzymes, profiling panel, artefact control, biochemical, MLSMR library. coupled PK/LDH NADH assays, four targets. IC50, µM (highest dose often 10 µM), for the others: at the highest dose inhibition. 65,000 compounds, 0.02% hits. AID 774, 2007;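 active = single-dose screening hits from any of four coupled enzyme assays that gave an IC50 when retested across doses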;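 also: the DPM-DC format reads NADH fluorescence rather than 340 nm absorbance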
MK inhibit: S. pneumoniae MK inhibitors, primary screen, biochemical, PK/LDH-coupled NADH absorbance. 65,000 compounds, 0.48% hits. purified MK, PK/LDH-coupled NADH absorbance 340 nm. mevalonate kinase [Streptococcus pneumoniae D39]. inhibition, % at 10 µM;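 active = ranked among the strongest by inhibition in the single 10 µM screen, a fixed top-ranked set picked for dose follow-up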
The depositor's hits bear a star; i = inactive; . = not tested or not shown; + = active, no number; [ ] = remark or other dose. An excerpt weighted towards active compounds, which were near 6.5% of everything screened.

SMILES | PMK inhibit | Spn DPM-DC inh | Fluor 339 460 | Abs 340nm | NADH coupling | MK inhibit
COc1cc(NC(=O)c2cc3c(C)nc4ccccc4c3o2)cc(OC)c1OC | 18 | i | 1 | 1.1 | 10% | 10
Cc1cccc(-n2nnnc2SCn2nnc3ccccc3c2=O)c1 | 10 | i | 1.1 | 1 | 5% | 4
CCOC(=O)c1cn(CC)c2cc(N3CCOCC3)c(F)cc2c1=O | 16 | . | 2.3* | 1 | 4% | 9
CC(=O)Nc1cc2nn(-c3ccccc3)nc2cc1Cl | 0 | . | 2.3* | 1.1 | 6% | 11
COc1ccc2c(-c3ccccc3)cc(N3CCOCC3)nc2c1 | 7 | i | 2.9* | 1 | 9% | 21
COc1ccc(C)cc1NC(=O)C1CCCN(S(=O)(=O)c2c(C)noc2/C=C/N(C)C)C1 (stereo not drawn) | 13 | i | 1 | 1.3 | 8% | 5
CCC(=O)Oc1ccc2c(C)cc(=O)oc2c1C | 12 | +[fluoresces] | 2.1* | 0.98 | 5% | 7
CC(C(=O)NC1CCCC1)N(Cc1ccco1)C(=O)c1snc(C(=O)NC2CCCC2)c1N (stereo not drawn) | 20 | i | 2.4* | 1 | 15% | 1
Nc1ccc2oc(-c3ccccn3)nc2c1 | 11 | i | 1.1 | 1.1 | 4% | 0
COc1cc(CC(=O)OC2CCOC2=O)cc(OC)c1OC (stereo not drawn) | 15 | i | 1 | 1 | 6% | 2
Cc1c(C#N)c2ccccc2n1CC(=O)NCc1cccnc1 | 15 | i | 0.9 | 0.99 | 12% | 10
CCOC(=O)N1CCN(C(=O)c2cccn3c(=O)c4sccc4nc23)CC1 | 1 | . | 2.5* | 1.1 | 2% | 15
COc1ccc(NC(=O)NCCCN2CCc3ccccc3C2)cc1 | 2 | i | 1.1 | 0.99 | 4% | 10
COc1ccc2nc(C)cc(C(=O)O)c2c1 | 4 | . | 3.8* | 1 | 4% | 3
CCN1CCN(c2cc(C)c3cc(NC(=O)c4cnccn4)ccc3n2)CC1 | 4 | i | 1 | 1.2 | 2% | 2
Cc1ccc(CSc2nc3c(c(=O)[nH]2)C(c2ccncc2)C2=C(CCCC2=O)N3)cc1 (stereo not drawn) | 9 | . | 2.4* | 1 | 5% | 4
Cc1oc2cc(O)ccc2c(=O)c1Oc1ccccc1 | 0 | . | 2.2* | 1.1 | 3% | 5
COc1cc(OC)c(-c2nnc(-c3ccc(OC)c(OC)c3OC)o2)cc1OC | 19 | . | 2.1* | 1.2 | 13% | 7
Cc1cc(C)n(-c2nc3ccccc3[nH]c2=O)n1 | 17 | i | 2.8* | 1.1 | 11% | 3
CCOc1ccc2[nH]c(=O)c(CN(CC3COCCO3)C(=O)c3ccco3)cc2c1 (stereo not drawn) | 17 | . | 4* | 1 | 11% | 5
Cc1ccc(Cn2ccc(NC(=O)c3cc(-c4ccco4)on3)n2)cc1 | 0 | i | 1.1 | 1 | 0% | 1
Cc1cc(C)c2[nH]c(=O)c(C(c3nnnn3C(C)(C)C)N3CCN(C(=O)c4ccco4)CC3)cc2c1 (stereo not drawn) | 1 | i | 2.4* | 1.1 | 15% | 15
COc1ccc(-n2cnnc2SC(C)c2nc3sc(C)c(C)c3c(=O)[nH]2)cc1 (stereo not drawn) | 12 | i | 1.2 | 1.1 | 6% | 0
CCc1ccccc1NC(=O)c1cnc2scc(C)n2c1=O | 9 | i | 1.1 | 1.2 | 5% | 1
CCn1c2ccccc2c2nc3cc(OC)c(OC)cc3nc21 | 11 | + | 2.7* | 1.1 | 26% | .
Cc1cc(N)c(-n2cc3c(=O)n(C)c(=O)n(C)c3c2)cc1C | 15 | i | 2.7* | 1 | 10% | 7
Cc1ccc(C)c(/C(O)=C2\C(=O)C(=O)N(Cc3cccnc3)C2c2cccnc2)c1 (stereo not drawn) | 11 | i | 1 | 1.2 | 5% | 2
CC(C)Cc1nc(N2CCN(C(=O)Cc3ccccc3)CC2)c(C#N)c2c1COC(C)(C)C2 | 8 | i | 1.3 | 1 | 3% | 2
